Rows were chosen to be rich in hits. Some 7.5% of all compounds tested hit in one or more screens of this group.
VP16 counter: inhibits Gal4-VP16 luciferase reporter, ROR gamma counter-screen; Drosophila S2 Gal4-VP16 UAS-luciferase, luminescence, 20 h; Potency, µM (series often up to 53.6 µM), inactives show top-dose activity, negative = inhibition, actives largely listed as inhibitors; actives 3.5% (n = 310,000); AID 2546;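 further: Gal4-VP16 expression switched on by copper sulfate through the metallothionein promoter; potency means the concentration at half of the fitted maximal effect; nearly all actives have a fitted effect of over 50% in size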
ELG1 repair inh: inhibitors of ELG1-dependent DNA repair in HEK293T cells; HEK293T ELG1-luciferase reporter, luminescence, 16 h; DNA damage induced by 5-fluorouridine; Potency, µM (top dose mostly 46.1 µM), inactives show top-dose activity change, negative = inhibition, most hits filed as inhibitors; actives 2.3% (n = 330,000); AID 504467; further: potency means the concentration at half of the fitted maximal effect; nearly all actives have a fitted effect of over 55% in size
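DMSO vehicle served as the neutral condition. Each well held 2,000 cells given 5-fluorouridine plus compound; after 16 hr at 37 °C/5% CO2, ONE-Glo was added and luciferase measured 30 min later.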
B2AR arrestin: beta2AR (human) beta-arrestin recruitment activity. Potency, µM (doses to about 46.1 µM), without a hit: top-dose activation, most hits filed as activators. AID 492947. beta-arrestin recruitment to beta2AR, cell-based reporter. actives 0.02% (n = 330,000);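 further: potency means the concentration at half of the fitted maximal effect; 0% = DMSO controls and full agonism = EC100 isoproterenol or metaproterenol; nearly all actives have a fitted effect of over 65% in size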
TSHR antag: blocks TSH signaling through the human TSH receptor; activity change, negative = inhibition, % at 11.5 µM; TSHR-expressing cells, TSH-stimulated cAMP HTRF, 2 h; hits give low values; AID 504810; actives 0.2% (n = 330,000);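 active means activity change below a set negative limit, meaning inhibition stronger than a set level, cut at about -70% in these data; inconclusive means activity change between two set negative limits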
Target sequence (P16473 whole entry, looked up): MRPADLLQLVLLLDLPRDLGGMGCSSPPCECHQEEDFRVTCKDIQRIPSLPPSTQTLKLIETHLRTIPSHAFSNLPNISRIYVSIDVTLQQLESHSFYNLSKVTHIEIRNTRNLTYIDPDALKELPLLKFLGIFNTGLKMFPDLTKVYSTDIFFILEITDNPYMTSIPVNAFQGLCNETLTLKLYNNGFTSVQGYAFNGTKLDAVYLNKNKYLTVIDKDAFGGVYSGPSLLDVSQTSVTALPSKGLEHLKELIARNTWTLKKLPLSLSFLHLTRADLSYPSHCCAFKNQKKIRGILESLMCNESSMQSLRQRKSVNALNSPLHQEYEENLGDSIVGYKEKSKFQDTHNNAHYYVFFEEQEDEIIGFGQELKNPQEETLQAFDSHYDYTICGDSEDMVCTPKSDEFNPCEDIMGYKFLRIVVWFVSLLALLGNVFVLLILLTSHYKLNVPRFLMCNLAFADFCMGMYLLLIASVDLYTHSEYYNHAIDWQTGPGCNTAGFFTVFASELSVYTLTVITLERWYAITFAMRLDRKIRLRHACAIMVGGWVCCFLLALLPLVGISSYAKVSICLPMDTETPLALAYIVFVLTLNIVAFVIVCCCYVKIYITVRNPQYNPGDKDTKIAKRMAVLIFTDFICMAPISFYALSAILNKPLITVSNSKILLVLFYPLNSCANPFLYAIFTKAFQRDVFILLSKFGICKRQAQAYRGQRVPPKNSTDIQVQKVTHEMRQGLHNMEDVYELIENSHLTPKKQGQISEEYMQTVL
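Antagonism was scored as loss of TSH-driven cAMP in TSHR cells, stimulated with 4nM TSH (EC80) for 2 hours at 37 deg C and detected by homogeneous HTRF competition immunoassay.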
RORg inh: inhibitors of mouse ROR gamma transcriptional activity. P51450. Drosophila S2 Gal4-RORgamma UAS-luciferase reporter, 20 h. Potency, µM (titrated, usually from 53.6 µM), for the others: at the highest dose activity change, negative = inhibition, most hits filed as inhibitors. actives 5.4% (n = 310,000). AID 2551; further: potency means the concentration at half of the fitted maximal effect; nearly all actives have a fitted effect of over 60% in size
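Stable Schneider cell line, Gal4 DNA-binding domain fused to ROR gamma, UAS-luciferase. Cmpd 1 hr RT → CuSO4 700 uM final → 20 hr RT → luciferase reagent 10 min → luminescence.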
Numbers without * were called inactive; u = inconclusive; x = not tested or not shown. Unless noted, the call rests on the fitted dose curve; in most records, active means well fitted curve in the direction sought with a large enough effect; inconclusive means small, poorly fitted or top-dose-only effect, or another doubt; inactive means no such curve, though single readings can be large; an effect the other way counts as inactive or inconclusive. Unless noted, on the % scale 0 is the no-effect control and ±100 the full control effect.

SMILES | VP16 counter | ELG1 repair inh | B2AR arrestin | TSHR antag | RORg inh
CCOc1ccccc1-c1noc(CCC(=O)Nc2cccnc2)n1 | 7.8% | -5.3% | -0.6% | 17.2 | 6.7%
S=c1[nH]nc(Cc2ccccc2)n1Cc1ccco1 | 12.6µM* | u | -0.2% | -22.0 | 14.1µM*
CCn1c(C)cc(C=C2C(=O)c3ccccc3C2=O)c1C | -42.5% | u | -0.1% | -0.2 | 11.2µM*
Cc1ccccc1NC(=O)CCC(=O)N/N=C/c1cc([N+](=O)[O-])ccc1O | u | u | -0.4% | -5.3 | 3.98µM*
O=C(O)C(Cc1cc(I)c(O)c(I)c1)c1ccccc1 (stereo unspecified) | -10.7% | x | x | x | -1.6%
COc1ccc(CCN2CC(C(=O)OCC(=O)NC(C)c3cccc(Cl)c3)CC2=O)cc1OC (stereo unspecified) | x | 0.3% | 0.0% | -16.2 | x
COc1ccc(-c2cc(C(=O)N3CCN(c4ccccc4O)CC3)c3ccccc3n2)cc1OC | 2.8% | 9.2µM* | -0.7% | -7.0 | u
COc1cc(C2C3=C(Nc4nc(N)[nH]c(=O)c42)c2ccccc2C3=O)ccc1O (stereo unspecified) | 5.4% | -6.1% | 0.1% | -4.6 | 17.0%
CC1CCC(C(C)C)C(O)C1 (stereo unspecified) | -4.1% | x | x | x | 22.5%
Cn1ncc(Br)c1C(=O)N/N=C/c1ccc(OS(=O)(=O)c2ccccc2)cc1 | u | 0.7% | -1.3% | -6.7 | u
C[C@@]12CC(=O)C3=C(CCCC3=O)N1CCc1ccccc12 | -1.7% | x | x | x | 6.6%
C[C@@H](CO)[C@H](/C=C/c1ccccc1)CCO[Si](c1ccccc1)(c1ccccc1)C(C)(C)C | 4.9% | x | x | x | 11.0%
Cc1ccc(S(C)(=O)=O)cc1C(=O)OCC(=O)N(Cc1ccccc1)Cc1ccccc1 | x | u | -1.0% | 16.6 | x
Cc1sc2ncnc(N/N=C/c3ccccc3O)c2c1C | 15.8µM* | u | 0.0% | -1.8 | 7.94µM*
N#C/C(=N\Nc1ccc(Cl)cc1)C(=O)c1ccccc1 | u | u | 0.0% | -47.6 | u
O=C(NC(=S)Nc1ccccc1N1CCOCC1)c1ccc(-c2cccc(Cl)c2)o1 | 5.62µM* | u | -0.3% | 1.6 | 2.51µM*
CN(C)S(=O)(=O)c1cccc(C(=O)OCC(=O)Nc2sccc2C(N)=O)c1 | -24.0% | 18.4µM* | 0.0% | -24.3 | 24.2%
O=C(N/N=C/c1ccccc1C(=O)O)c1ccc(COc2cccc3cccnc23)cc1 | 14.3% | -10.0% | 0.3% | 22.7 | 3.5%
COCCn1c(=NC(=O)c2cc(-c3cccs3)nc3ccccc23)sc2cc(S(N)(=O)=O)ccc21 | -22.4% | 6.51µM* | 3.9% | -21.7 | u
Cc1ccc(C(=O)OCC(=O)c2c[nH]c3ccccc23)cc1NC(=O)c1ccco1 | 1.0% | -23.7% | -0.2% | -10.7 | 26.0%
C=CCOC(=O)[C@H](O)[C@@H](O)C(=O)OCC=C | 0.7% | x | x | x | -0.5%
NC(=O)C1CCN(CC(O)COc2ccc(-c3ccccc3)cc2)CC1 (stereo unspecified) | -4.8% | -3.2% | 0.6% | -8.3 | -17.5%
O=C(CSCc1ccccc1Cl)NN=C1CCCCCC1 | -2.7% | 11.0% | -0.2% | -8.8 | 24.5%
O=C(c1ccc2c(=O)n3c(nc2c1)CCCCC3)N1CCN(C(c2ccccc2)c2ccccc2)CC1 | 6.0% | 23.1µM* | -0.2% | -9.7 | 35.2%
COc1ccc(OC)c(NC(=O)c2nnn(Cc3ccccc3C)c2N)c1 | -21.1% | 11.2µM* | 4.0% | 17.6 | -13.5%
SMILES | VP16 counter | ELG1 repair inh | B2AR arrestin | TSHR antag | RORg inh
O=C(Oc1cccc2cccnc12)c1ccc(N2C(=O)C3C4CCC(C4)C3C2=O)cc1 (stereo unspecified) | 5.01µM* | -6.8% | u | 4.6 | 2.82µM*
CC(C)S(=O)(=O)N1CCN(c2ccnc3cc(Cl)ccc23)CC1 | 0.8% | -6.7% | 0.2% | -7.8 | 2.5%
O=C(Oc1cccc2cccnc12)c1cccc(N2C(=O)C3C4CCC(C4)C3C2=O)c1 (stereo unspecified) | u | u | 13.3% | -3.5 | 2.51µM*
Cc1cc(N2CCN(C(=O)c3ccco3)CC2)n2nc(-c3cccc(Cl)c3)cc2n1 | u | 13µM* | -0.9% | -21.7 | u
Cc1cccn2c(=O)c3cc(C#N)c(=NC(=O)c4ccncc4)n(CCCOC(C)C)c3nc12 | 1.8% | 11.6µM* | -0.2% | 42.9 | -44.4%
CCC(NC(=O)c1ccccc1NC(=O)c1ccccc1)C(=O)OC (stereo unspecified) | 6.31µM* | 22.5% | 0.3% | 9.9 | u
S=C(NCCC(c1ccccc1)c1ccccc1)Nc1cccc(Cl)c1 | 15.8µM* | -1.3% | 0.5% | -28.6 | 5.01µM*
Cc1cnc(C(=O)Nc2nnc(C3CC3)s2)cn1 | -24.5% | u | -0.7% | 0.5 | 8.91µM*
CCNc1ncc2nc(C)c(=O)n(Cc3ccc(F)cc3)c2n1 | 2.8% | x | x | x | -22.7%
Cc1ccc(NC(=S)NCCC2=CCCCC2)cc1 | 6.31µM* | u | 0.4% | -22.4 | 5.62µM*
O=C(NCc1ccncc1)C12CC3CC(CC(Cl)(C3)C1)C2 | 7.8% | 28.6% | -0.7% | -3.2 | 2.8%
COC(=O)c1ccc(CN(c2ccc(C)cc2)S(=O)(=O)c2ccc3c(c2)OCCO3)o1 | -3.7% | 20.6µM* | 0.2% | 18.5 | -3.0%
Cc1cc(Cn2nnc3ccccc32)c(O)c(C(C)(C)C)c1 | x | 16.8% | -0.8% | -45.0 | x
COc1cccc(C(=O)NCCSc2c(C)[nH]c3ccccc23)c1OC | -4.1% | 23.1µM* | 0.1% | 0.9 | 39.2%
CCOc1ccc(CCNC(=O)COC(=O)/C=C/c2ccccc2OC)cc1OCC | x | -16.4% | -0.3% | -2.0 | x
COc1ccc(-c2c[n+]3c(n2-c2ccccc2)CCCCC3)cc1 | u | u | 0.0% | -9.9 | u
O=C(Nc1ccc(S(=O)(=O)N2CCCC2)cc1)c1ccc(CN2CCc3ccccc3C2)cc1 | 1.41µM* | -16.3% | 0.3% | -27.3 | 5.62µM*
COc1ccc(CNC(=O)C[C@H]2C[C@H](C(=O)N3CCCCC3)[C@@]3(C)c4[nH]c5cc(-c6ccco6)ccc5c4CCN3C2=O)cc1OC | x | 20.6µM* | -0.8% | -3.1 | x
Cc1ccc(NC(=O)c2ccc(CNc3c(N4CCC(C)CC4)c(=O)c3=O)cc2)cc1 | -6.6% | -2.0% | -0.6% | -7.6 | 31.7%
Cc1cccc(CN2C(=O)c3ccccc3Sc3ccc(C(=O)NCCN4CCOCC4)cc32)c1 | 3.5% | -7.7% | -0.1% | -15.6 | 23.1%
COC(=O)c1sccc1NC(=O)CC1C(=O)NCCN1C(=O)Nc1ccccc1 (stereo unspecified) | -10.4% | u | -0.2% | -1.5 | 13.4%
O=C(c1cc(Cl)cc(Cl)c1)N1CCN(c2cc(C(F)(F)F)nc3ccccc23)CC1 | 3.3% | 20.6µM* | -0.4% | -7.3 | 3.4%
CC1CN(c2nc3ccccn3c(=O)c2/C=C(\C#N)C(N)=O)CC(C)O1 (stereo unspecified) | -4.3% | -1.7% | -0.2% | 0.5 | -5.1%

Bioassay records from PubChem.
